Most compounds without a hit are left out; they make up all but 2.7% or so of the library.
Integrin act MD: qHTS for Activators of Integrin-Mediated Alleviation for Muscular Dystrophy; alpha7betagal myoblasts, beta-gal FDG fluorescence, 48 h; Potency, µM (titrated, usually from 38.3 µM), inactives show at the highest dose activation, hits mostly activators; 350,000 tested, 0.064% active;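 note: 100% = response of the positive control SU9516; nearly all actives have a fitted effect of over 60% in size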
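Alpha7betagal+/- myoblasts (passage 13) were plated 16-24 hr, then exposed to compounds (1:260 dilution of DMSO stock) for 48 hours at 37C. After MPER lysis, β-galactosidase reporter activity was read as FDG fluorescence (ex 480/em 540) after 30 minutes.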
GLP1R cytotox: qHTS of GLP-1 Receptor Inverse Agonists: Cytotox Screen; 410,000 tested, 0.13% active; AID 624418, 2012; Potency, µM (titrated, usually from 38.3 µM), for the others: top-dose activity change, negative = inhibition, hits mostly inhibitors; HEK293 cAMP-luciferase reporter cells, luminescence, 24 h;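 note: loss of luciferase light is scored as toxicity; % is set by controls: 0 for no effect and ±100 for the full control effect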
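Quantitative HTS format, 1536 wells, 200 cells/uL seeded. Compounds: 23 nL, 24 h, 37 °C. Detection: luciferase reagent, luminescence at 12 min RT; decreased signal taken as cytotoxic.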
BRCA1 expr act: qHTS Assay to Identify Small Molecule Activators of BRCA1 Expression. MCF7-BRCA1-FFLuc reporter, luminescence, 48 h; response scale: scaled: vehicle 0%, 10 µM genistein 100%. Potency, µM (titrated, usually from 46.1 µM), without a hit: at the top dose activation, hits mostly activators. 380,000 tested, 1.1% active. AID 624202, 2012; note: nearly all actives have a fitted effect of over 80% in size
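48 h compound treatment of MCF7-BRCA1-FFLuc cells (phenol-red free MEM, 37 °C), then 15 min with luciferase substrate and luminescence imaging.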
GLP1R inv ag: qHTS of GLP-1 Receptor Inverse Agonists (Inhibition Mode) | HEK293 GLP-1R CRE-luciferase, luminescence, 24 h; GLP-1R form is constitutively active | Glucagon-like peptide 1 receptor (Homo sapiens), P43220 | Potency, µM (doses to about 38.3 µM), for the others: at the top dose activity change, negative = inhibition, hits mostly inhibitors | 410,000 tested, 1.6% active; note: % is set by controls: 0 for no effect and ±100 for the full control effect; nearly all actives have a fitted effect of over 55% in size
Target sequence (P43220 whole entry, looked up): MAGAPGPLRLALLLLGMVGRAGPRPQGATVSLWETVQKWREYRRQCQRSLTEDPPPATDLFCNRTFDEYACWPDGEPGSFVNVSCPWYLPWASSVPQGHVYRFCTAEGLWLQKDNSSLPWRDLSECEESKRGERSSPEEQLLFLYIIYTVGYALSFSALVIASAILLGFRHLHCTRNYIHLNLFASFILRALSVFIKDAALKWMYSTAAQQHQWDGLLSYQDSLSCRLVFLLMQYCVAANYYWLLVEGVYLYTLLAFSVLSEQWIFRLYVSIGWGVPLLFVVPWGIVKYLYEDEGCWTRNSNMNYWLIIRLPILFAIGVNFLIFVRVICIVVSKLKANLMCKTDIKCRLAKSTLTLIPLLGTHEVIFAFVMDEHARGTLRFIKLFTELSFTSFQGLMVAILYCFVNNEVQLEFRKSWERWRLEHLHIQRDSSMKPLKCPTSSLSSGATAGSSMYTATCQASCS
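qHTS in 1536-well format: reporter HEK293 cells expressing constitutive GLP-1R activity in DMEM + 10% Nu serum, 24 hr with compounds at 37 deg C, luminescence read after 12 min with detection reagent.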
GLP-1R agonist: qHTS of GLP-1 Receptor Agonists; HEK293 GLP-1R CRE-luciferase, luminescence, 4-6 h; cells express a hypersensitive GLP-1R form; 380,000 tested, 0.007% active; AID 624172, 2012; Potency, µM (titrated, usually from 45.6 µM), inactives show at the highest dose activation, most hits filed as activators; Glucagon-like peptide 1 receptor (Homo sapiens), P43220; note: % of control where 0% means no effect
Starred values were filed as active, the others as inactive; ? = inconclusive; nt = no result shown. Calls come from the whole dose curve; as a rule, active = well fitted curve in the direction sought with a large enough effect; inconclusive = small, poorly fitted or top-dose-only effect, or another doubt; inactive = no such curve, though single readings can be large; an effect the other way counts as inactive or inconclusive. Potency is the fitted concentration of half-maximal effect.

SMILES	Integrin act MD	GLP1R cytotox	BRCA1 expr act	GLP1R inv ag	GLP-1R agonist
Cc1cccc(N2CCN(C(=O)CN3C(=O)COc4ccc(S(=O)(=O)N5CCC(C)CC5)cc43)CC2C)c1 (configuration not stated)	nt	5%	-5%	11%	-4%
c1ccc(-c2ccccc2-c2nc(-c3ccncc3)no2)cc1	-2%	70%	10%	?	23%
COC(=O)c1ccc(CC(=O)c2nc3ccccc3s2)cc1	-10%	11%	45%	2%	0%
COc1ccc(Nc2ncnc3ccc(C)cc23)cc1	3.5µM*	4%	21%	-24%	0%
COc1ccc(O)c(/C=N/NC(=S)NCCc2ccccc2)c1	-27%	6%	-47%	2.2µM*	23%
COc1ccc2[nH]c3c(c2c1)CCN(C(=O)c1cccc(Cl)c1)C3c1ccc(F)cc1 (configuration not stated)	nt	2%	-28%	4.5µM*	0%
CCC(CO)Nc1ccn2nc(-c3ccccc3)cc2n1 (configuration not stated)	nt	-5%	3.5µM*	17%	5%
N/C(=N\OC(=O)CSc1ccccc1)c1cccc([N+](=O)[O-])c1	?	17%	13µM*	?	20%
CC(C)N(Cc1nc(-c2ccc(Cl)cc2)no1)C(=O)/C=C/c1ccccc1	21%	-1%	-24%	11µM*	2%
CCOC(=O)N1CCN(S(=O)(=O)c2ccc(C(=O)N(CCCN(C)C)c3nc4c(C)c(C)ccc4s3)cc2)CC1	-33%	-11%	-40%	?	6%
Cc1cc(C)c(S(=O)(=O)NCC(c2ccc(N(C)C)cc2)N2CCc3ccccc32)c(C)c1 (configuration not stated)	nt	0%	nt	2µM*	nt
Cn1c(SCc2ccc(C#N)cc2Cl)nc2ccccc21	11%	6%	4.5µM*	1%	7%
CN(C)CCCNc1nc(N)c([N+](=O)[O-])c(NC2CCCCC2)n1	-68%	-27%	-19%	13µM*	2%
C=CC[C@H]1CC(C)=C[C@H](CC=C)N1C(=O)c1cc(COc2ccccc2SC)on1	-4%	14%	-29%	8.9µM*	13%
COc1cccc(CNC(=O)CC(c2ccc(C)cc2)N2Cc3ccccc3C2=O)c1 (configuration not stated)	nt	-8%	-8%	-36%	-4%
N#CC1=C(SCc2ccccc2)NC(=O)CC1c1ccc(O)cc1 (configuration not stated)	17%	9%	-28%	0%	3%
COc1ccccc1CNC(=O)C1(NC(=O)Nc2ccc(C)cc2)CCCCC1	22%	-7%	-12%	8.9µM*	-8%
CC(=O)Nc1ccc(N(C(=O)c2cnccn2)C(C(=O)NC2CCCCC2)c2ccc(F)cc2)cc1 (configuration not stated)	11µM*	-4%	12%	2%	4%
O=c1[nH]c(NCCO)nc2c1C1(CCCC1)Cc1ccccc1-2	-20%	-14%	-34%	-6%	-10%
C/C(=N\NC(=S)Nc1ccc(C)cc1)c1cccc(N)c1	-3%	4.5µM*	-3%	?	10%
Oc1ccc(CN2CCCCC2)c2cccnc12	-63%	?	-86%	0%	-12%
CC(C)C(=O)Nc1nnc(NC(=S)Nc2ccccc2)s1	20%	?	10µM*	-4%	-1%
Cc1cc(CN(C)C(=O)CCc2nnc(Cc3cccc(C(F)(F)F)c3)o2)on1	-28%	2%	?	76%	25%
Cc1c(C(=O)N2CCCC2)oc2c1-c1nn(CC(=O)NC(C)c3ccccc3)cc1CC2 (configuration not stated)	nt	3%	nt	2%	nt
Cc1ccccc1NC(=O)c1ccc(F)c(S(=O)(=O)NCC2CCCO2)c1 (configuration not stated)	-18%	-1%	-2%	-12%	-6%
SMILES	Integrin act MD	GLP1R cytotox	BRCA1 expr act	GLP1R inv ag	GLP-1R agonist
Cc1nn(CC(=O)NCc2ccccc2)c(C)c1[N+](=O)[O-]	-18%	-5%	13%	-16%	-13%
COC(=O)c1ccc(NC(=O)Cn2nnc3ccccc32)cc1	12%	4%	10µM*	-21%	9%
COc1cccc(COC(=O)c2ccc3c(c2)NC(=O)C(C)S3)c1OC (configuration not stated)	6%	1%	-35%	-23%	6%
O=C(NC(=S)Nc1nc2ccccc2s1)c1cccs1	1%	2.5µM*	-4%	1%	-5%
O=C(CN1CCN(c2ccc(Cl)cc2)CC1)Nc1ccc(F)c(F)c1	18%	5%	-5%	2.8µM*	-12%
COc1ccc(-c2cn3nc(N4CCC(C(=O)NCc5ccccc5F)CC4)sc3n2)cc1	nt	0%	nt	2%	nt
CCOc1ccc2c(c1)C(=O)c1cc(OCC(=O)O)ccc1-2	-8%	5%	0%	10%	-1%
CCOC(=O)c1ccc(N2C(=O)c3[nH]nc(-c4ccc(C)cc4)c3C2c2cccs2)cc1 (configuration not stated)	nt	?	-68%	8.9µM*	-5%
CCn1nc(C)c2c(-c3ccccc3)cc(=O)n(C(C)C(=O)Nc3cccc(F)c3)c21 (configuration not stated)	nt	0%	nt	7.9µM*	nt
CCCCCCN(C(=O)CCCCCN1C(=O)NC(c2ccc([N+](=O)[O-])cc2)C(C(=O)OCc2ccccc2)=C1C)C(C(=O)NCCCC)C1CCCCC1 (configuration not stated)	-4%	-5%	0%	5%	7%
COc1cc(/C=C/C(=O)c2ccc(C)c([N+](=O)[O-])c2)cc(OC)c1O	-48%	10%	-60%	10µM*	-6%
COCCNc1c(-c2cc3ccc(C)c(C)c3[nH]c2=O)nc2ccccn12	36%	-22%	2.2µM*	-2%	13%
O=C(Nc1ccc(F)cc1F)N1CCc2c(sc3c2CCCC3)C1c1ccc(F)cc1 (configuration not stated)	nt	-5%	nt	?	nt
Cn1cc(Cl)c(C(=O)N/N=C/c2ccc3c4c(cccc24)CC3)n1	4%	0%	1.3µM*	-29%	-3%
O=C(COc1ccc(C(=O)c2ccccc2)cc1)NC1CCCCC1	23%	20%	-28%	3%	-10%
O=C(NCc1cccs1)Nc1cc(Cl)ccc1Cl	0%	10µM*	22%	?	32%
CCN(C(=O)c1cc2c(s1)-c1ccccc1OC2)c1cc(Cl)ccc1OC	nt	-1%	nt	?	nt
CCO[C@@H](Cc1ccc(OCCc2ccc(OS(C)(=O)=O)cc2)cc1)C(=O)O	nt	nt	nt	nt	7%
CCC(CO)Nc1ccn2nc(-c3cc(OC)c(OC)c(OC)c3)cc2n1 (configuration not stated)	nt	3%	-24%	10%	9%
Cc1c(C(=O)Nc2ccc(F)c(F)c2)oc2ccc(S(=O)(=O)N(C)C3CCCCC3)cc12	nt	-10%	nt	8%	nt
O=C(N1CCCCC1)N1CCN(C(c2ccccc2)c2ccccc2)CC1	3%	0%	-18%	5µM*	1%
CCOc1ccc(NC(=O)c2cnn3c2NC(c2ccccc2)=CC3c2cccc(OC)c2OC)cc1 (configuration not stated)	nt	5%	nt	25%	nt
O=C(CN1C(=O)c2cccc3cccc(c23)C1=O)N1CCCCCC1	-4%	-12%	-3%	7.9µM*	-2%
